Screens deposited in PubChem BioAssay by National Center for Advancing Translational Sciences (NCATS).
D1 agonist: Allosteric Agonists of the Human D1 Dopamine Receptor: qHTS. HEK293 T-REx D1 cells, calcium flux, agonist mode. activation, % at 2 µM. actives 1% (n = 360,000); further: 0% is about no effect
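Tetracycline-induced HEK293 TREx D1 cells, force-coupled to calcium signalling, were dye-loaded with a no-wash calcium kit. Compound was pin-added after a 10 s baseline. Fluorescence was read kinetically at 1 cycle/s for 180 s, with calcium rises flagged as agonism.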
TRHR ag: qHTS for Small Molecule Agonists and Allosteric Enhancers of Human TRH Receptor: Primary Screen for Agonists. Thyrotropin-releasing hormone receptor (Homo sapiens), P34981. TRHR cells, calcium flux fluo-8, FDSS agonist mode. activation, % at 2 µM. actives 0.18% (n = 360,000). AID 493084, 2011; further: 0% is about no effect
Target sequence (P34981 whole entry, looked up): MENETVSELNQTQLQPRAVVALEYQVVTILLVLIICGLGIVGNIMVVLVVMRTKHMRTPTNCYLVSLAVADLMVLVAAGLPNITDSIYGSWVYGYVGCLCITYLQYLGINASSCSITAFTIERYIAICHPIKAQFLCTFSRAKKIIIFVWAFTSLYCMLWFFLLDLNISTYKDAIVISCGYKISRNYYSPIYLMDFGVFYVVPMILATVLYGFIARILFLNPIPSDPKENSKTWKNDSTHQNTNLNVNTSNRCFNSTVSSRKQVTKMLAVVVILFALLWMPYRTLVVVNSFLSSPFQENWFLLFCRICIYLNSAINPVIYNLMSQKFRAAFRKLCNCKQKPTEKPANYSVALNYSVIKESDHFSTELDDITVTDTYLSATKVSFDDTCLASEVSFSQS
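Agonist-mode FDSS calcium read (Ex 480/Em 530, 1 s cycles) in 1536-well TRHR cells with fluo-8 dye, after 10-cycle baseline and 23 nL compound addition; TRH at EC20 (10 nM final) added afterwards for the enhancer phase.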
TRHR enhancer: qHTS for Small Molecule Agonists and Allosteric Enhancers of Human TRH Receptor: Primary Screen for Enhancers | TRHR cells, fluo-8 calcium fluorescence, EC20 TRH enhancement | enhancement, % at 2 µM | actives 0.66% (n = 360,000); in the data active means enhancement above about 30%; further: 0% is about no effect
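TRHR-expressing cells loaded with fluo-8 calcium dye were read kinetically (ex 480/em 530) during compound addition, then stimulated with an EC20 of TRH (10 nM final). Enhancement of the Gq-mediated intracellular calcium response was scored.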
D1 antag: Antagonist of Human D 1 Dopamine Receptor: qHTS; D(1A) dopamine receptor (Homo sapiens), P21728; HEK293 TREx D1 cells, calcium flux, dopamine EC80; hits give low values; activity change, negative = inhibition, % at 10 µM; actives 3.2% (n = 360,000); AID 504652, 2011; in the data active means activity change below about -30%; further: on the % scale 0 is the no-effect control and ±100 the full control effect
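Tetracycline-induced HEK293 T-REx cells with force-coupled D1 receptor were loaded with a no-wash calcium dye. Compound was added after a 10 s baseline and read kinetically for 180 s; EC80 dopamine was then added and calcium flux followed another 180 s.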
D1 PAM: Potentiators of Human D1 Dopamine Receptor: qHTS. HEK293 TREx D1 cells, calcium flux, dopamine EC20 potentiation. potentiation, % at 10 µM. actives 0.036% (n = 360,000). AID 504651, 2011; in the data active means potentiation above about 30%; further: 0% is about no effect
* hit, by the source's call; x = not tested or not shown; ! = a repeat was not active. A selection: hits, their analogues and other compounds. The true share with any hit is near 4.7%. Unless noted, no stated cut-off is given here; in the data, active means activation above about 30%; inactive means the rest.

SMILES	D1 agonist	TRHR ag	TRHR enhancer	D1 antag	D1 PAM
COc1ccc(N2CCN(CCCNC(=O)c3ccc4nc(Cc5ccccc5)oc4c3)CC2)cc1	27	0	5	-24	-3
O=C(Cc1cccs1)Nc1ccc(Cl)c(S(=O)(=O)N2CCOCC2)c1	15	0	-1	-33*	1
O=C(c1ccccc1)c1coc2ccc(O)c(Cl)c12	111*	0	-1	75	5
Cc1cc(NC(=O)CSc2nc3c([nH]c4ccccc43)c(=O)n2-c2cccc(Cl)c2)no1	1	0	-2	-6	-4
Cc1oc(-c2ccc(C(=O)NCCC(C)C)cc2)nc1CS(=O)(=O)c1ccccc1	0	0	1	4	0
CC(C)CC1(C)N=C(c2ccccc2)C(=S)N1 (stereo not drawn)	2	0	-4	-40*	-9
Cc1cccc(N2CCN(C(=O)/C=C/c3cccs3)CC2C)c1 (stereo not drawn)	0	0	-6	7	-3
Cc1cccc(OCCCC(=O)Nc2ccc(N(C)C)cc2)c1	6	-1	3	-2	-3
COc1cc(-c2cc(C(=O)O)c3c(OC)c(OC)c(OC)cc3n2)ccc1O	1	1	0	-50*	-8
O=c1[nH]c(-c2ccncc2)nc2ccccc12	3	0	-4	-5	0
O=C(CNCc1ccc(F)cc1)Nc1ccc(C(=O)N2CCCCC2)cc1	3	1	-4	2	3
CC(C)c1ccc(NC(=O)Cn2nnc(C(=O)NCc3ccco3)c2N)cc1	6	0	4	5	-7
CC(=O)[C@@]1(O)CC[C@H]2[C@@H]3C[C@H](C)C4=CC(=O)C=C[C@]4(C)[C@@]3(F)[C@@H](O)C[C@@]21C	2	13	3	-59*	-6
Cc1cc2c(s1)c1cnn(Cc3ccc(F)cc3)c(=O)c1n2C	0	0	2	3	-4
COc1ccc(NC(=S)N(Cc2ccccn2)Cc2ccccc2Cl)cc1	-1	0	-3	5	1
COc1cccc(CNCc2ccc(OC)c3ccccc23)c1OC	50*	-1	2	-41*	-9
O=C(O)C(Cc1ccccc1)n1cccc1 (stereo not drawn)	3	0	-1	-42*	1
CCCCC(=O)OCC(=O)c1[nH]c(C)c(C(C)=O)c1C	3	0	35*	-9	-12
CCCS(=O)(=O)c1ncc(Cl)c(C(=O)N(Cc2ccccc2)Cc2ccco2)n1	1	1	-26	-43*	-3
N#CC1=C(N)NC(SCc2ccccc2)=C(C#N)C12CCCCC2	19	0	-7	-36*	-1
COc1cc(OC)cc(C(=O)Nc2ccc(C(=O)c3ccncc3)cc2)c1	5	0	1	-38*	-2
COc1ccc(S(=O)(=O)N2CCC(C(=O)NCC3CCCCC3)CC2)cc1	5	-2	-5	-12	x
CCc1ccc(-c2nc(CN3CCC(C(=O)NCc4ccccc4OC)CC3)c(C)o2)cc1	41*	0	12	-17	-6
Cc1ccccc1COc1ccc(-c2nnn(CC(=O)O)n2)cc1	0	0	1	3	-2
COc1ccc(CCNC(=O)c2cc(-c3ccccc3O)n[nH]2)cc1OC	3	-1	-3	-33*	-1
SMILES	D1 agonist	TRHR ag	TRHR enhancer	D1 antag	D1 PAM
Cc1oc2ncn(CC(C)C)c(=O)c2c1C(=O)NC(C)c1ccccc1 (stereo not drawn)	0	-1	-6	-2	1
COc1ccc(NC(=O)COC(=O)c2ncc(Cl)c(Cl)c2Cl)c(OC)c1	0	0	2	-41*	-2
NNC(=O)c1ccc(Cn2cc(Cl)cn2)cc1	2	0	-3	-15	-4
COCC1CCN(C(=O)c2cc(COc3ccc(-n4cncn4)cc3)on2)CC1	2	-1	-5	-36*	-1
CCn1c(CNC(=O)Cc2ccc(OC)cc2)nnc1SCC(=O)NC1CCCCC1	0	0	-3	-39*	-5
C/C(=N\Nc1ccc([N+](=O)[O-])cc1)c1cc2ccccc2o1	59*	17	9	-30*	-12
O=C(Nc1ccc(C(=O)c2ccccc2)cc1)c1ccccc1	8	1	-6	9	-16
COc1cccc(NC(=O)COC(=O)Cn2c(C)csc2=O)c1	3	0	-1	-94*	x
COc1ccc(CNS(=O)(=O)c2ccc3c(c2)N(C(C)=O)CC(C)S3)cc1 (stereo not drawn)	11	0	-2	1	-4
O=C(CC1CC2CCC1C2)NCCc1ccc(Cl)cc1 (stereo not drawn)	0	-1	-7	-1	-5
COc1ccc(CCC(=O)N2CCN(S(=O)(=O)c3ccc(OC(F)(F)F)cc3)CC2)cc1	5	0	2	-7	-7
O=C(N/N=C/c1ccc(O)cc1)c1cc(-c2ccccc2)nc2ccccc12	1	0	13	5	-3
CN(C)CCCNC(=O)c1ccc(-c2nc(-c3ccc(Cl)cc3)cs2)cc1	13	0	-13	-59*	-13
COC(=O)c1sc(-c2ccc(C(C)(C)C)cc2)cc1NC(=O)COCC(=O)O	58*	1	-24	-39*	-4
COC(=O)COc1ccc2c(=O)c(-c3ccccc3)coc2c1	10	0	-1	-42*	-4
Cc1ccc(C)c(NC(=O)C(=O)NCCc2c[nH]c3ccccc23)c1	2	0	8	8	-12
CN(Cc1ccsc1)C(=O)CCc1nnc(Cc2c[nH]c3ccccc23)o1	0	0	36*	2	-2
N=c1n(Cc2ccccc2)c2ccccc2n1CC(O)COc1ccccc1 (stereo not drawn)	25	0	0	-31*	-8
O=C(NCc1cccc(Cl)c1)c1cccc(C(F)(F)F)c1	2	0	14	-33*	-9
CC1=C(C(=O)OC(C)C)C(c2cccnc2)n2ncnc2N1 (stereo not drawn)	1	2	-3	-34*	x
O=C(Nc1ccc(Cl)cc1)N1CCCN(c2ccc(C(F)(F)F)cc2[N+](=O)[O-])CC1	10	1	-9	-28	-8
CC1=CC2=NC(=O)/C(=C/c3coc4ccc(Cl)cc4c3=O)C(=N)N2O1	231*	185*	28	-10	2
COC(=O)Cn1ccc2cc(S(=O)(=O)N3CCCCC3)ccc21	5	0	7	-51*!	-1
